Data reported in PubChem BioAssay (NCI).
This is part of a sample that, as a whole, favours compounds with a hit. Of some 83,000 tested, about 20% had one in any assay.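 48-hour exposure, single concentration, 96-well plates; percent growth endpoint where 0 means no net growth. Active: below 10.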 A number with no mark means an inactive call. Active and inactive are the calls of the source.

Tested on: SR leukemia
Assay: NCI-60 one-dose screen, 48 h (100 = growth as untreated, 0 = no growth, -100 = all killed)
Details: 10 µM unless noted

| SMILES | growth |
| --- | --- |
| O=C(Nc1cccnc1Nc1ccc(Cl)cc1)c1cn(Cc2cccc(Oc3ccccc3)c2)nn1 | 21.5% |
| C1CCC(N2CN3c4nonc4N4CN(C5CCCCC5)CN5c6nonc6N(C2)C3C45)CC1 (centres undefined) | 83.8% |
| N#Cc1c(-c2ccc(Br)cc2)nc2c(N=Nc3ccc(S(N)(=O)=O)cc3)c(N)nn2c1N | 41.2% |
| COc1cc(/C=C/C(=O)c2cc(OC)c(OC)c(OC)c2)ccc1Oc1nc2c(c(=O)n(C)c(=O)n2C)n1C | 8.62% (active) |
| CC1(/C=C/c2ccc(-c3ccccc3)cc2)CCn2cnc3ncnc(c32)N1O (centres undefined) | 18.3% |
| CCCc1cc(=O)oc2c(C(=O)CC(C)C)c(O)c(CC=C(C)C)c(O)c12 | 14.3% |
| CS(=O)(=O)Nc1cc(-c2ccc3ncnc(Nc4ccc(OCc5ccccn5)c(Cl)c4)c3c2)cnc1Cl | -5.01% (active) |
| CCN1CCN(CCNc2nccc(-c3c(-c4ccc(F)c(O)c4)nc4occn34)n2)S1(=O)=O | 29.5% |
| COc1ccc(C2[C@@H](Cl)C(=O)N2c2cc(OC)c(OC)c(OC)c2)cc1Cl (some centres undefined) | 5.49% (active) |
| CN1CCN(Cc2ccc(NC(=O)c3cncc(C#Cc4cnc(N)cc4C#N)c3)cc2C(F)(F)F)CC1 | 1.8% (active) |
| CN(C)c1ccc([C@@H](C(=O)Nc2cccc([N+](=O)[O-])c2)N(C(=O)c2cc3ccccc3[nH]2)c2cccc([N+](=O)[O-])c2)cc1 | 97% |
| c1cc(OCCN2CCCCC2)ccc1CNc1ccc2nc(CCC3CCCCC3)[nH]c2c1 | 12.5% |
| Cc1[nH]n(-c2cccc(Cl)c2)c(=O)c1/C=C1\C=c2ccccc2=CC1=O | 29.7% |
| CC(C)(C)OC(=O)CN1CCc2c(sc3ncnc(N4CCN(c5ccc(F)cc5)CC4)c23)C1 | 79.8% |
| Cc1ccc2c(c1)sc1nc(-c3c[nH]c4ccccc34)c(Nc3ccccc3)n12 | 97.2% |
| Cn1c(C#N)ccc1-c1ccc(F)c(NC(=O)c2ccc(F)cc2)c1 | 29.4% |
| CCOC(=O)C1=C(CC(O)c2ccc(OC)cc2OC)NC(=O)NC1c1ccccc1 (centres undefined) | 75.9% |
| CCSc1ccnc(N)n1 | 153% |
| Cc1ccc(S(=O)(=O)c2nc(-c3ccccc3)oc2SCC(N)=O)cc1 | 94.6% |
| CN(C)c1ccc(/C=N\NC(=O)c2ccc3nc(-c4ccc(Cl)cc4)[nH]c3c2)cc1 | 20.7% |

| SMILES | growth |
| --- | --- |
| CCOC(=O)C1=C(c2ccccc2)N=C2N(c3ccccc3)N=C(C(C)=O)N2C1c1ccc(F)cc1 (centres undefined) | 97.1% |
| CN(C)Cc1ccc(NC(=O)c2cncc(C#Cc3cnc(N)c4ncccc34)c2)cc1C(F)(F)F | -4.79% (active) |
| CCN(CC)CCn1c2ccc(OC)cc2c2sc3cc(O)ccc3c(=O)c21 | 2.99% (active) |
| Cc1cc(=O)oc2cc(Oc3nc(Br)cn4c(Br)cnc34)ccc12 | 69.4% |
| Nc1[nH]nc2nc(-c3ccccc3)n3c4ccccc4nc3c12 | 92.2% |
| O=[N+]([O-])c1ccccc1Sc1ccccc1[N+](=O)[O-] | 104% |
| CC1(C)N=C(N)N=C(N)N1c1ccc(S(=O)(=O)Nc2nccs2)cc1 | 104% |
| c1ccc(-c2ccc3c(c2)C2(CCNCC2)CN3)cc1 | 96% |
| CCOC(=O)/C=C1\S/C(=N\Nc2cc(=O)[nH]c3ccc(Br)cc23)N(c2ccccc2)C1=O | 3.76% (active) |
| COc1ccc(C2CC(n3ccnc3)c3cc(OC)c(OC)c(OC)c32)cc1O (centres undefined) | 35.4% |
| COC(=O)c1c2c(c[n+]([O-])c1C)C(=O)C=C(NCc1ccccc1)C2=O | -10.3% (active) |
| COc1ccc2c(c1)c(-c1nc(-c3ccc4ccccc4c3)cs1)cn2C | 49.9% |
| Cc1ccc2c(c1)nc(C)n2-c1ncnc2c1CC(C)c1cc(O)ccc1N2C (centres undefined) | 6.97% (active) |
| Cc1cc(N2CCN(CC(=O)Nc3ccc4c(ccn4Cc4ccccc4)c3)CC2)nc(N2CCOCC2)n1 | 107% |
| COCCn1cc(-c2csc(-c3c[nH]c4ccc(F)cc34)n2)c2cccnc21 | 9.53% (active) |
| Cc1ccc(C(=O)c2ccc(CC(=O)N/N=C/c3cccc(O)c3O)n2C)cc1 | 8.86% (active) |
| CC[C@@H](C(=O)[C@@H](C)[C@@H](O)[C@H](C)[C@@H]1O[C@@H]([C@@H](CC)C(=O)ONC(=O)c2ccccc2O)CC[C@@H]1C)C1O[C@]2(C=CC(=O)[C@]3(CC[C@@](C)([C@H]4CC[C@](O)(CC)[C@H](C)O4)O3)O2)[C@H](C)C[C@@H]1C (some centres undefined) | 1.64% (active) |
| COc1cc(-c2nccc3[nH]c(-c4cccc5[nH]ccc45)nc23)cc(OC)c1OC | 8.9% (active) |
| CC(C)Cc1nc(Nc2ccccc2)[nH]c(=O)c1C#N | 34.2% |
